Measured values taken from PubChem BioAssay AID720504 (National Center for Advancing Translational Sciences (NCATS), 2013).
Values joined by “and” are separate entries in the source; they are usually repeats but may differ in a detail not shown here. Equal entries are not always repeated. In all, about 360,000 compounds went through this assay and about 10,000 (2.8%) were called active. About 4% were inconclusive and are not listed. The call rests on the fitted dose curve; in most records, active means well fitted inhibition curve with a large enough effect; inconclusive means small, poorly fitted or top-dose-only effect; inactive means flat fitted curve, though single readings scatter. What follows is part of a selection rich in actives, with near analogues and random picks from the rest.

Target: Serine/threonine-protein kinase PLK1 (Homo sapiens) (UniProt P53350)
Sequence (P53350 whole entry, looked up, the tested form may be a part): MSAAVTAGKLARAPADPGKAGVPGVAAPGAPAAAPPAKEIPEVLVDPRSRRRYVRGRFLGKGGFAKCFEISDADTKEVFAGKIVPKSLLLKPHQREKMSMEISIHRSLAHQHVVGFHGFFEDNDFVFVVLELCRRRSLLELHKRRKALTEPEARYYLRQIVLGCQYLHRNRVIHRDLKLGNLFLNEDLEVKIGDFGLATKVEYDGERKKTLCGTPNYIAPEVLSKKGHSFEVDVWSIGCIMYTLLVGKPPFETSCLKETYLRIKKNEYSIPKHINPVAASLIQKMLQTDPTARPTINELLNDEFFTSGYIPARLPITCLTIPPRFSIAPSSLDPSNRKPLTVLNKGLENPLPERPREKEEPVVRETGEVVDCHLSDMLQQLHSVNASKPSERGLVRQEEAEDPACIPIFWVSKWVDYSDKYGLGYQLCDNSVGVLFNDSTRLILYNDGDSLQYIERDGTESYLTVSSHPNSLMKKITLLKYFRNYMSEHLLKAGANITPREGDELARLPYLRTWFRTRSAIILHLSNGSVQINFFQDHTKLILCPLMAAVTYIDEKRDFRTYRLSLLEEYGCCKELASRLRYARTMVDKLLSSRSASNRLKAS
Assay: qHTS for Inhibitors of PLK1-PDB (polo-like kinase 1 - polo-box domain): Primary Screen; further: nearly all actives have a fitted effect of over 65% in size; on max response, negative = inhibition: series mostly up to about 57 µM
Settings: Plk1 PBD binding of FITC phosphopeptide, fluorescence polarization
On the % scale 0 is the no-effect control and ±100 the full control effect; potency means the concentration at half of the fitted maximal effect.

| SMILES | max response, negative = inhibition | Potency |
| --- | --- | --- |
| CCc1nc2c(OCc3ccc(Cl)cc3Cl)cccn2c1N(C)C(=O)C(C)C | 3.78% (inactive) | – |
| COc1ccc(/C=C2/C(=O)OCc3cc(OC)c(OC)cc32)c(OC)c1 | -13% (inactive) | – |
| CCc1nc2c(OCCOc3ccccc3)cccn2c1N(C=O)Cc1ccc(OC)cc1 | -6.91% (inactive) | – |
| CCCCc1ccc(S(=O)(=O)NC(=O)C2(C)CCN2C(=O)c2ccccc2)cc1 (stereo unspecified) | -13.3% (inactive) | – |
| CN(C)/C=C1/Nc2ccccc2C1=O | – | 26.7 µM (active) |
| Cc1ccc2nc(-c3ccccc3)c(CC3CCCCC3)n2c1 | -7.91% (inactive) | – |
| COc1cccc(-c2ccc3c(c2)N(Cc2ccccc2OC)C(=O)C(C)S3)c1 (stereo unspecified) | 0.113% (inactive) | – |
| CCC(Oc1ccccc1)C(=O)OCC(=O)Nc1c(C)nn(-c2ccccc2)c1C (stereo unspecified) | -0.819% (inactive) | – |
| CC(C)c1cc(C(=O)N(C)C2CCCN(Cc3ccccc3F)C2)n(C)n1 (stereo unspecified) | -5.2% (inactive) | – |
| O=C(CSc1cccc[n+]1[O-])NCCCc1ccccc1 | -10.9% (inactive) | – |
| CC(=O)N1CCc2c(sc(NC(=O)CCS(=O)(=O)c3ccccc3)c2C#N)C1 | -11.3% (inactive) | – |
| C[C@@H]1Cn2cnc(C(=O)Nc3ccc(CNC(=O)OC(C)(C)C)cc3)c2C(=O)N1 | -11.4% (inactive) | – |
| CC1(C(=O)NS(=O)(=O)c2cccs2)CCN1C(=O)Cc1ccc(-c2ccccc2)cc1 (stereo unspecified) | -1.09% (inactive) | – |
| COc1ccc(CNC(=O)CSc2n[nH]c(N)n2)cc1OC | -18.3% (inactive) | – |
| Cc1ccc(S(=O)(=O)N2CCC(=O)N([C@H](COCc3ccccc3)C(C)C)CC2)cc1 | -7.98% (inactive) | – |
| COc1ccc(N2CCN(C(=O)Cn3cnc4sc(C)c(S(=O)(=O)N5CCOCC5)c4c3=O)CC2)cc1 | -11.3% (inactive) | – |
| CC1(C)OC(=O)C2=C(C[C@@H](C3CCCC3)O[C@@H]2c2ccc(Cl)cc2)O1 | 2.05% (inactive) | – |
| COc1ccc(-c2cc(=O)oc3cc(OCC(=O)N[C@@H](Cc4c[nH]c5ccccc45)C(=O)O)ccc23)cc1 | -6.27% (inactive) | – |
| O=S1(=O)CCN(Cc2ccccc2)CC1 | -2.26% (inactive) | – |
| O=C(NCCCCO)C(F)(F)C(F)(F)C(F)(F)C(=O)NCCCCO | – | 18.9 µM (active) |
| COc1ccc(-c2nnc(-c3ccc4ccccc4c3)o2)cc1 | -4.59% (inactive) | – |
| Cc1cc(C)n2c(NCc3ccccc3)c(CC(C)C)nc2n1 | 4.6% (inactive) | – |

| SMILES | max response, negative = inhibition | Potency |
| --- | --- | --- |
| COc1cc(/C=C2/C(=O)ON=C2C)ccc1OCc1cccc(F)c1 | – | 1.06 µM (active) |
| Cc1ccsc1/C=N/n1c(=S)[nH]nc(C)c1=O | -9.18% (inactive) | – |
| c1ccc(Cc2c(-c3ccco3)nc3c4ccccc4ccn23)cc1 | -8.74% (inactive) | – |
| O=C1NC[C@H](Cc2ccc(O)cc2)N(C[C@H]2CCCN2C[C@H](Cc2ccccc2)N2C[C@H](Cc3ccccc3)N(CCc3ccccc3)C(=O)C2=O)C1=O | -6.61% (inactive) | – |
| Cc1cccc(NC(=S)N2CCC(C(=O)c3ccc(F)cc3)CC2)c1 | – | 2.99 µM (active) |
| COc1cc(C2/C(=C(\O)c3ccc4c(c3)CC(C)O4)C(=O)C(=O)N2c2nnc(C)s2)cc(OC)c1OC (stereo unspecified) | – | 23.8 µM (active) |
| COc1ccc(NC(=O)CSc2ncnc3[nH]ncc23)cc1 | – | 3.77 µM (active) |
| Cc1ccc(S/C(=N\S(=O)(=O)c2ccc(Cl)cc2)c2ccccc2)cc1 | – | 2.67 µM (active) |
| COc1cccc(OC)c1C(=O)NC(=S)Nc1ccc(N2CCOCC2)c(Cl)c1 | -8.56% (inactive) | – |
| O=C(CSc1cccc[n+]1[O-])c1ccc(-c2ccccc2)cc1 | – | 23.8 µM (active) |
| OCCc1ccc(NCCc2ccco2)cc1 | -4.52% (inactive) | – |
| C#CCOc1ccc(/C=C2/C(=O)NN(c3ccccc3)C2=O)cc1OC | – | 18.9 µM (active) |
| C[C@@H]1CN([C@@H](C)CO)S(=O)(=O)c2ccc(C#Cc3cccc(F)c3)cc2O[C@H]1CN(C)S(=O)(=O)c1cn(C)cn1 | -28.6% (inactive) | – |
| COc1cccc(C(NC(C)=O)c2nc(-c3ccccc3OC)cs2)c1 (stereo unspecified) | -10% (inactive) | – |
| COc1ccc(-n2nc(C(=O)NCC(=O)N3CCCCCC3)c3ccccc3c2=O)cc1Cl | 4.93% (inactive) | – |
| CC(C)Oc1ccc(CN2CCC2(C)C(=O)NCc2ccc(C(F)(F)F)cc2)cc1 (stereo unspecified) | 6.37% (inactive) | – |
| Cc1nn(C(=O)c2ccoc2C)c(N)c1-c1ccccc1 | -3.12% (inactive) | – |
| Cc1ccc(NC(=O)[C@H](Cc2ccccc2)NC(=O)CC[C@H]2O[C@@H](n3ccc(=O)[nH]c3=O)[C@H](O)[C@@H]2O)cc1C | -5.11% (inactive) | – |
| CC(C)c1ccc(NC(=S)NNc2ccc(Cl)c(C(=O)O)c2)cc1 | – | 23.8 µM (active) |
| CCNC(=O)C1(C)CCCN(C(=O)c2ccc3ccccc3n2)C1 (stereo unspecified) | -13.8% (inactive) | – |
| CC(C)C[C@H]1CNC(=S)N1C[C@H]1CCCN1C[C@H](Cc1ccc(O)cc1)N1C[C@H](Cc2ccc(O)cc2)N(CC2CCCCC2)C1=S | 1.95% (inactive) | – |
| CO[C@@H]1CN(C)C(=O)c2cc(NC(=O)C3CC3)ccc2OC[C@H](C)N(C(=O)CN2CCOCC2)C[C@@H]1C | -4.89% (inactive) | – |

| SMILES | max response, negative = inhibition | Potency |
| --- | --- | --- |
| COC(=O)c1nc(NC(=O)c2ccc(F)cc2)n[nH]1 | – | 15 µM (active) |
| CC(=O)NC(c1ccccc1)c1nc(-c2cccc(C(C)C)c2)cs1 (stereo unspecified) | 4.75% (inactive) | – |
| CC(C)C[C@@H](COCc1ccc(Cl)cc1)N1CCN(C(=O)c2ccc(Cl)cc2Cl)CCC1=O | -7.05% (inactive) | – |
| COCCNc1nc(Nc2ccccc2Cl)c2sc(-c3ccccc3)cc2n1 | -12.6% (inactive) | – |
| CN(C(=O)c1ccccn1)c1nnc(-c2ccccn2)s1 | 1.77% (inactive) | – |
| CCOC(=O)c1cnc(SCC(=O)NCc2ccco2)nc1N | -1.79% (inactive) | – |
| CN(CCc1ccccc1)c1ccc([N+](=O)[O-])cn1 | -3.04% (inactive) | – |
| Cc1sc(NC(=O)c2ccc3ncsc3c2)c(C(N)=O)c1C | -11% (inactive) | – |
| C=CCOc1ccc(/C=C2/C(=O)ON=C2C)cc1OCC | – | 1.89 µM (active) |
| O=C(Cn1cnc2ccccc2c1=O)Nc1cccc(S(=O)(=O)N2CCCCC2)c1 | – | 26.7 µM (active) |
| Cc1nc(-c2ccccc2)sc1C(=O)/C=C/N(C)C | – | 29.9 µM (active) |
| CCCS(=O)(=O)NC(=O)C1(C)CCCN(C(=O)c2cc(C)on2)C1 (stereo unspecified) | -2.32% (inactive) | – |
| Cc1cccc(OCC(O)Cn2c(N3CCCCC3)nc3c2c(=O)[nH]c(=O)n3C)c1 (stereo unspecified) | -3.66% (inactive) | – |
| CC/S(CC1CC1(Cl)Cl)=N\S(=O)(=O)c1ccc(C)cc1 (stereo unspecified) | -0.46% (inactive) | – |
| O=S(=O)(c1ccc(F)cc1)N1CCN(C(=S)NCc2ccco2)CC1 | -10.7% (inactive) | – |
| O=C(Oc1cccc(C(=S)N2CCOCC2)c1)c1cccc(Cl)c1 | -12.2% (inactive) | – |
| O=C(Oc1ccccc1C(=S)N1CCCCC1)c1cc([N+](=O)[O-])cc([N+](=O)[O-])c1 | – | 2.12 µM (active) and 2.67 µM (active) |
| CC1(C(=O)NS(=O)(=O)C2CC2)CCCN(C(=O)CSc2ccccc2)C1 (stereo unspecified) | -7.19% (inactive) | – |
| Cc1cccc(CN2CCN(C3CN(Cc4ccccc4)S(=O)(=O)C3)CC2)c1 (stereo unspecified) | 2.44% (inactive) | – |
| c1nc(COc2nsnc2N2CCOCC2)cs1 | -14.8% (inactive) | – |
| COC(=O)c1ccc2nc(-c3ccc(F)cc3)c(Cc3ccc(C)cc3)n2c1 | 1.02% (inactive) | – |
| CN(C)CCNC(=O)c1ccc(-c2cn3c(-c4ccc(Oc5ccccc5)cc4)cnc3cn2)cc1 | -16.6% (inactive) | – |

| SMILES | max response, negative = inhibition | Potency |
| --- | --- | --- |
| CN(Cc1ccccc1)C(=O)CCC1CCN(C(=O)c2ccco2)CC1 | -7.2% (inactive) | – |
| Cc1ccc(-n2c(SCC(=O)Nc3ccc4c(c3)OCO4)nnc2-c2ccoc2C)cc1 | – | 23.8 µM (active) |
| COc1ccc([C@H]2N[C@]3(CCCN(Cc4ccco4)C3=O)[C@H]3C(=O)N(C)C(=O)[C@@H]23)cc1 | -10.5% (inactive) | – |
| Cc1ccc(NC(=O)NC(=O)N(C2CCCCC2)S(=O)(=O)c2ccccc2)cc1 | – | 29.9 µM (active) |
| O=S(=O)(c1ccc2ccccc2c1)N1CCN(S(=O)(=O)N2CCOCC2)CC1 | -4% (inactive) | – |
| CCOP(=O)(OCC)C(Cc1ccccc1)N=C(c1ccccc1)c1ccccc1 (stereo unspecified) | -2.76% (inactive) | – |
| N#Cc1c(-c2ccccc2)cc(-c2ccccc2)nc1SCC(=O)O | – | 21.2 µM (active) |
| Cn1c(=O)[nH]c(=O)c2c1nc(N1CCN(CCO)CC1)n2CCSc1nc2ccccc2s1 | -15.4% (inactive) | – |
| CC(=O)Nc1ccc2nc(NC(=O)CS(=O)(=O)c3ccc(F)cc3)sc2c1 | -4.56% (inactive) | – |
| Cc1ccc(S(=O)(=O)N2CCN(C(=O)N3CCOCC3)CC2)c(C)c1 | 3.35% (inactive) | – |
| COC(=O)C1(C(=O)OC)C/C=C\CN(S(=O)(=O)c2ccccc2[N+](=O)[O-])CCC1 | 3.46% (inactive) | – |
| CCCS(=O)(=O)NC(=O)C1(C)CCCN(C(=O)c2ccnc(Cl)c2)C1 (stereo unspecified) | 3.92% (inactive) | – |
| CCOC(=O)[C@]12CCCC=C1N(Cc1cccc3ccccc13)C(=O)[C@H](CC(=O)NCC13CC4CC(CC(C4)C1)C3)C2 | -3.19% (inactive) | – |
| O=C(CSc1nc2ccccc2c(=O)[nH]1)Nc1nc(-c2ccc(Br)cc2)cs1 | -29% (inactive) | – |
| CC(C)CCNC(=O)c1[nH]c(C(F)(F)F)nc1-c1ccccc1 | -2.14% (inactive) | – |
| N#Cc1nc(COc2ccc(Cl)cc2)oc1N1CCCC1 | -6.72% (inactive) | – |
| CC1(Oc2cccc(F)c2)CCN(Cc2ccccc2OC(F)F)C1 (stereo unspecified) | -10.6% (inactive) | – |
| CCCCCc1c(-c2ccc(OC)c(OC)c2)ncn1CCc1ccccc1OC | -4.35% (inactive) | – |
| Cc1cccc(C)c1NC(=O)C(c1cccc2ccccc12)n1c(=O)c(-c2ccco2)nc2ccccc21 (stereo unspecified) | -15.3% (inactive) | – |
| CCC(C)NC(=O)CCCc1ccccc1 (stereo unspecified) | -5.23% (inactive) | – |
